Assay outcomes from PubChem.
The list is not random: actives were taken first. Their share in the collection is about 5.2%.
Coupling enz: inhibits coupling enzyme system, counter-screen for aldolase hits | coupling enzyme system counterscreen, AmpLite Red fluorescence | activity change, negative = inhibition, % at 58.2 µM, hits read low | actives 0.67% (n = 290,000) | AID 2472; in the data active = activity change below about -30%
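Counterscreen of the coupled detection system alone, without aldolase: glyceraldehyde-3-phosphate coupling enzymes plus AmpLite Red readout. Compounds at 57.5 uM final, 10 min RT preincubation, 20 min RT reaction, fluorescence 525/598 nm.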
Tau ThT inhib: tau fibrillization inhibition (ThT binding); recombinant tau K18 P301L, heparin-induced fibrillization, ThT fluorescence; P10636; actives 2.1% (n = 270,000); AID 1460; Potency, µM (highest dose often 57.4 µM), without a hit: top-dose activity, negative = inhibition, most hits filed as inhibitors; note: potency is the fitted concentration of half-maximal effect; nearly all actives have a fitted effect of over 55% in size
Target sequence (P10636 561-689 P618L limits assumed): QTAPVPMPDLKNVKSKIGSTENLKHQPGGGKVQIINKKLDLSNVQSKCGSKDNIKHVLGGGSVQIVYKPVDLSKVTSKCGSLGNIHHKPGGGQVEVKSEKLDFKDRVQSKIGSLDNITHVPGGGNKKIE
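K18 P301L tau (15 uM + 0.24 uM Alexa 594-tagged), heparin 20 uM, NaOAc pH 7, 6 h 37 C; ThT 30 uM, 1 h RT, ex 450/em 510 nm.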
Tau fibril FP: inhibitors of human tau fibril formation. Potency, µM (top dose mostly 57.7 µM), without a hit: at the highest dose activity, negative = inhibition, most hits filed as inhibitors. actives 0.39% (n = 280,000). K18 P301L tau heparin fibrillization, Alexa594 FP, 6 h. P10636; note: potency is the fitted concentration of half-maximal effect; nearly all actives have a fitted effect of over 55% in size
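Human K18 P301L fragment (15 uM unlabeled plus 0.24 uM Alexa 594-labeled) in 100 mM sodium acetate pH 7 with compound, aggregation induced by 20 uM heparin for 6 hr at 37 C. ThT (30 uM) added for 1 hr, then Alexa 594 FP read.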
Tau fluor counter: counter-screen for tau fibril formation inhibitors. tau K18 P301L (four-repeat tau fragment) Alexa594 fluorescence, heparin fibrillization. actives 0.93% (n = 280,000). Potency, µM (doses to about 57.7 µM), for inactives: top-dose activity change, negative = decrease; note: potency is the fitted concentration of half-maximal effect; nearly all actives have a fitted effect of over 55% in size
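Human K18 P301L tau (15 uM unlabeled plus 0.24 uM Alexa 594-labeled, final) in 100 mM sodium acetate pH 7 was mixed with compound and 20 uM heparin and incubated 6 hr at 37 C.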
Sfp inh: inhibitors of Bacillus subtilis Sfp phosphopantetheinyl transferase | Potency, µM, for the others: largest response in the series, negative = inhibition, actives largely listed as inhibitors | actives 3.5% (n = 310,000) | Biochemical Sfp PPTase activity, qHTS | Q9F4F7;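 note: the enzyme is Sfp with the accession as filed and its product quenches rhodamine fluorescence; potency is the fitted concentration of half-maximal effect; 0% = enzyme reaction without inhibitor and -100% = no enzyme wells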
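Compounds were incubated with enzyme (final 15 nM) for 15 min at room temperature before substrate addition started the reaction. Fluorescence at 525 nm excitation, 598 nm emission was recorded immediately and after 30 minutes.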
Numbers without * were called inactive; [ ] = another dose, or the depositor's remark. Unless noted, calls come from the whole dose curve; as a rule, active = well fitted curve in the direction sought with a large enough effect; inconclusive = small, poorly fitted or top-dose-only effect, or another doubt; inactive = no such curve, though single readings can be large; an effect the other way counts as inactive or inconclusive. Unless noted, % is set by controls: 0 for no effect and ±100 for the full control effect.

COc1ccc(C(=O)Nc2cccc(C(=O)OCc3cc(=O)n4nc(C5CC5)sc4n3)c2)cc1 was read as Tau ThT inhib inconclusive, Tau fibril FP 3.6% and Tau fluor counter -2.3%.
Screening CCOc1ccc(CNC(=O)CCCn2nc(C)c3sc4ccccc4c3c2=O)cc1 returned Tau ThT inhib 15.5%, Tau fibril FP inconclusive and Tau fluor counter -24.0%.
Cc1ccc(CN2C(=O)C3(c4ccccc42)N(c2ccc(C)c(Cl)c2)C(=O)CS3(=O)=O)cc1 (stereo not drawn) was read as Tau ThT inhib -1.8%, Tau fibril FP 1.7% and Tau fluor counter -7.4%.
Screening N#Cc1c(Cl)nsc1NN returned Coupling enz 0.1, Tau ThT inhib 7.94µM*, Tau fibril FP inconclusive, Tau fluor counter 2.51µM*[quencher] and Sfp inh 39.8µM*.
For Cc1nc(NC(=O)c2ccccc2)sc1-c1csc(Nc2ccc(C(=O)O)cc2)n1 the results were Coupling enz -2.8, Tau fibril FP 14.1%, Tau fluor counter inconclusive and Sfp inh -23.4%.
COc1ccc(C2=CC(c3ccc(F)cc3)n3ncc(C(=O)Nc4ccc(C)cc4)c3N2)cc1 (stereo not drawn) was read as Tau ThT inhib -2.6%, Tau fibril FP -19.0% and Tau fluor counter -27.1%.
Screening CC(NC(=O)c1ccc(Cl)s1)C1CCCO1 (stereo not drawn) returned Coupling enz 0.2, Tau ThT inhib -10.3%, Tau fibril FP -2.5%, Tau fluor counter -4.2% and Sfp inh -13.2%.
Cn1cc([N+](=O)[O-])c(C(=O)Nc2ccc3nc(-c4ccccc4)[nH]c3c2)n1 was read as Coupling enz -10.2, Tau ThT inhib 15.8µM*, Tau fibril FP -4.0%, Tau fluor counter inconclusive and Sfp inh 11.5%.
For COc1ccc(-c2ccc(/C=C3/C(=N)N4C(C)=CSC4=NC3=O)o2)c([N+](=O)[O-])c1 the results were Coupling enz 0.4, Tau ThT inhib 2.24µM*, Tau fibril FP -9.9%, Tau fluor counter inconclusive and Sfp inh 12.8%.
For COCCNCC(=O)Nc1ccccc1Sc1ccccc1 the results were Coupling enz 1.0, Tau ThT inhib 8.5%, Tau fibril FP 5.1%, Tau fluor counter 1.6% and Sfp inh 56.2µM*.
Screening CCc1ccc(NC(=O)CSc2nc3n[nH]c(C)c3c(=N)n2-c2ccc(C)cc2)cc1 returned Tau ThT inhib 2.5%, Tau fibril FP -1.7% and Tau fluor counter -12.1%.
Screening COc1ccc(NC(=O)c2ccc(-c3ccc(-c4noc(C)n4)cc3C)cc2)cc1N1CCN(C)CC1 returned Coupling enz -0.8, Tau ThT inhib inconclusive, Tau fibril FP 15.0%, Tau fluor counter inconclusive and Sfp inh 31.6µM*.
For Cc1oc(-c2ccc(C(=O)N(C)Cc3ccccc3)cc2)nc1CN1CCc2ccccc21 the results were Tau ThT inhib -17.4%, Tau fibril FP 7.8% and Tau fluor counter -15.2%.
For CCCSc1nc(-c2ccc(OC)cc2)cc(-c2ccccc2OC)c1C#N the results were Tau ThT inhib 22.4µM*, Tau fibril FP 25.1µM* and Tau fluor counter inconclusive.
Cc1ccc2occ(CC(=O)Nc3ccc(S(N)(=O)=O)cc3)c2c1 was read as Tau ThT inhib -2.4%, Tau fibril FP -6.2% and Tau fluor counter -6.2%.
Screening Cn1cccc1-c1nc2ccc(NC(=O)c3ccccc3)cc2[nH]1 returned Coupling enz -1.8, Tau ThT inhib inconclusive, Tau fibril FP 11.1%, Tau fluor counter inconclusive and Sfp inh 2.0%.
For CCCc1cc(=O)oc2c(CN3CCOCC3)c(O)ccc12 the results were Coupling enz -0.9, Tau ThT inhib -1.7%, Tau fibril FP -1.2%, Tau fluor counter 0.3% and Sfp inh 3.7%.
CCCCCCCCCCCCCCCC(=O)OCC(COP(=O)(O)OCC[N+](C)(C)C)OC(=O)CCCCCCCCCCCCCCC (stereo not drawn) was read as Sfp inh 0.9%.
Screening C=CCn1c(O)c(N=Nc2ccccc2C)c2ccccc21 returned Coupling enz -8.5, Tau ThT inhib inconclusive, Tau fibril FP -17.3%, Tau fluor counter -14.6% and Sfp inh 25.1µM*.
O=C(NC(=S)N1CCCc2ccccc21)c1ccc([N+](=O)[O-])cc1 was read as Coupling enz -13.1, Tau ThT inhib inconclusive, Tau fibril FP 6.5%, Tau fluor counter -29.6% and Sfp inh 15.8µM*.
For CCC1CN(C(=O)N2CCC(C(=O)NCCN(C)C)CC2)c2ccccc2O1 (stereo not drawn) the results were Tau ThT inhib -2.1%, Tau fibril FP 1.9% and Tau fluor counter -11.7%.
Screening COc1ccc(Nc2ccc(OC)cc2)cc1 returned Coupling enz -40.6*, Tau ThT inhib 10µM*, Tau fibril FP inconclusive, Tau fluor counter inconclusive and Sfp inh 2.82µM*.
O=C(CCCSc1nc2ccccc2[nH]1)N1CCN(c2ccc([N+](=O)[O-])cc2)CC1 was read as Coupling enz 0.0, Tau ThT inhib 0.794µM*, Tau fibril FP -6.0%, Tau fluor counter -18.9% and Sfp inh 8.6%.
Screening Cc1ccn2c(NC(=O)c3cccc(Cl)c3)c(-c3ccccc3)nc2c1 returned Tau ThT inhib inconclusive, Tau fibril FP -3.1% and Tau fluor counter -18.1%.
`O=Nc1c(-c2c(O)[nH]c3ccccc23)[nH]c2ccccc12` gave Coupling enz -6.2, Tau ThT inhib 2.82µM*, Tau fibril FP inconclusive, Tau fluor counter 15.8µM*[quencher] and Sfp inh -27.6%.
`Cc1cccc(NC(=S)N=Nc2c(O)[nH]c3ccccc23)c1` gave Coupling enz 0.5, Tau ThT inhib 7.94µM*, Tau fibril FP -1.0%, Tau fluor counter 14.1µM*[quencher] and Sfp inh 18.1%.
CC(C)OCCCNC(=O)CN1C(=O)COc2ccc(S(=O)(=O)N3CCOCC3)cc21 was read as Tau ThT inhib -6.8%, Tau fibril FP -5.9% and Tau fluor counter -6.3%.
Screening Cc1cccc(N=C2NC(=O)/C(=C/c3cccn3C)S2)c1C returned Coupling enz -0.2, Tau ThT inhib inconclusive, Tau fibril FP -4.2%, Tau fluor counter -21.2% and Sfp inh 79.4µM*.
For COc1ccc(C2CC(c3ccccc3)=NN2C(=O)c2cccs2)cc1 (stereo not drawn) the results were Coupling enz 0.5, Tau ThT inhib -14.4%, Tau fibril FP inconclusive, Tau fluor counter 7.94µM*[quencher] and Sfp inh -27.4%.
For CC1CN(C2=Nc3cccc4cccc2c34)CC(C)O1 (stereo not drawn) the results were Coupling enz -46.4*, Tau ThT inhib -2.9%, Tau fibril FP -3.2%, Tau fluor counter 3.2% and Sfp inh 2.1%.
For C#CCOCCOCCOCCNc1nc(N2CCN(C(=O)C(Cc3cc4ccccc4[nH]3)n3cc(C(N)Cc4ccc(O)cc4)nn3)CC2)nc(N2CCN(C(=O)C(Cc3cc4ccccc4[nH]3)n3cc(C(N)Cc4ccc(O)cc4)nn3)CC2)n1 (stereo not drawn) the results were Coupling enz 1.6, Tau ThT inhib inconclusive, Tau fibril FP inconclusive, Tau fluor counter -25.7% and Sfp inh inconclusive.
